The list is not random: actives were taken first. Their share in the collection is about 3%.
CHT PAM = CHT positive allosteric modulators, primary screen, cell-based, membrane potential dye, choline EC20; High affinity choline transporter 1 (Homo sapiens), Q9GZV3; CHT-expressing cells; stronger effect = higher value; LV-AA mutant CHT in HEK293 cells; B-score at 10 µM; 0.49% of 310,000 active; AID 488977, 2010;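 active = initial fluorescence not abnormally high and integrated response B-score, plate-corrected, over 3 SD above library mean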
Target sequence (Q9GZV3 whole entry, looked up): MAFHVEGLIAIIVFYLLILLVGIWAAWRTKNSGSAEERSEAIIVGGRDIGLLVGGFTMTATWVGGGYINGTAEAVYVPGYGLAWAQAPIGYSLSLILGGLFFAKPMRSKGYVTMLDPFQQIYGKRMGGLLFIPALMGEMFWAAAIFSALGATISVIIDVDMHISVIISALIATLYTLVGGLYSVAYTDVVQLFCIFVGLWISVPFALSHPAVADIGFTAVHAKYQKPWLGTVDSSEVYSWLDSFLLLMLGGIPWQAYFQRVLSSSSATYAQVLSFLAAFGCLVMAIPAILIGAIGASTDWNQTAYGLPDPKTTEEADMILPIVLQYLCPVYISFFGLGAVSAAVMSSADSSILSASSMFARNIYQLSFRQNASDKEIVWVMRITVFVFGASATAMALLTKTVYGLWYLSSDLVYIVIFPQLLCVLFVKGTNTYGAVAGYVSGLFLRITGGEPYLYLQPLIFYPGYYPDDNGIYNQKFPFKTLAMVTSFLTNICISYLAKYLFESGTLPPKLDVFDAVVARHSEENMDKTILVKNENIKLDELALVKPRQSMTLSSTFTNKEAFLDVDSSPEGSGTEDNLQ
SUMO Mot1 rescue = yeast Mot1-301 growth rescue at high temperature, primary screen, SUMOylation pathway inhibitor project, S. cerevisiae, ATP luminescence, 38.5C | AID 2716, 2010 | S. cerevisiae Mot1-301 growth rescue; percent above DMSO median, 100 means doubled | 1% of 320,000 active | growth rescue, % at 18.8 µM;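 active = every valid replicate shows activation above 250% relative to neutral control wells; inactive = the rest, any valid replicate at or below 250%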;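 note: OY570 slx delta 5 strain wells were the positive control but not used for scaling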
NALP1 inh = NALP1 inflammasome inhibitors in reconstituted yeast, colorimetric, S. cerevisiae, triplicate retest; S. cerevisiae NALP1/ASC/caspase-1 growth, X-gal OD620, 72 h; inhibition, % at 10 µM; 0.61% of 280,000 active; in the data active = inhibition mostly above about 24%, no sharp cut-off; inactive = mostly below about 32%
A1 inh = caspase 3/7 activation in MEF A1-2A-BIM cells, primary screen, A1 inhibitor project, cell-based, luminescence, HTS; AID 2462, 2010; caspase activation, % (concentration not given with the values); Caspase-Glo 3/7 luminescence, 3 h; percent of clofoctol response, vehicle zero; 0.066% of 330,000 active;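 active = over half of replicate activation scores above 10%, or exactly half above 10 with the replicate mean above 10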
NLRP3 yeast inh = NALP3 inflammasome inhibitors in reconstituted yeast, primary screen, luminescence, uHTS | 0.39% of 330,000 active | Yeast reconstituted NLRP3/ASC/caspase-1, beta-gal luminescence, 24 h | inhibition, % at 10 µM | AID 2825, 2010;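 active = inhibition of 50% or more; inactive = inhibition below 50%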;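 note: plate controls were induced DMSO wells for no effect and uninduced yeast grown without galactose for full effect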
CHT inh = inhibitors of human choline transporter CHT; High affinity choline transporter 1 (Homo sapiens), Q9GZV3; CHT-expressing cells, membrane potential dye, choline response; stronger effect = lower value; B-score at 10 µM; 0.86% of 310,000 active;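 active = B-score over 3 SD under the library average, and starting fluorescence ratio not unusually high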;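 note: choline stimulus applied at its EC90 after an EC20 pre-addition; B-score computed on integrated fluorescence ratio after choline addition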
CHT act confirm = CHT activators, confirmation, cell-based, membrane potential dye, duplicate; shares compounds with CHT PAM; CHT-expressing cells, membrane potential dye fluorescence (FDSS); % of choline EC20–EC90 response window; HEK293 expressing CHT LV-AA mutant; choline added at its EC20; activation, % at 10 µM; 91% of 2,500 active; AID 504833, 2011;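 active = primary screen active, with duplicate mean activation above negative control mean plus 3 SD, cut at about 11% in these data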
HEK293 MP dye = membrane potential response in parental HEK293 cells, counter-screen for CHT activator project, cell-based, membrane potential dye; 62% of 2,500 active; membrane potential dye fluorescence (FDSS); measured after EC20 choline addition; shares compounds with CHT PAM; ratio readout change at 10 µM, hits read low;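 active = duplicate-averaged ratio beyond 3 SD from buffer wells, up or down, though filed actives are nearly all decreases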
Starred values were filed as active, the others as inactive; i = inactive; . = no result given.

SMILES	CHT PAM	SUMO Mot1 rescue	NALP1 inh	A1 inh	NLRP3 yeast inh	CHT inh	CHT act confirm	HEK293 MP dye
CC1CCN(CCCNC(=O)COc2cc(=O)n(C)c3ccccc23)CC1	i	2	8	1	6	i	43*	-33*
CC(=O)N1CCN(C2=Nc3cccc4cccc2c34)CC1	9.8*	-24	20	0	-1	i	52*	-77*
Cc1sc2nc(SCc3ccc(C(=O)O)cc3)n(Cc3ccco3)c(=O)c2c1C	6.7*	0	7	0	2	i	32*	i
CCOc1ccccc1N1CCN(C(=O)c2cc(-c3cccnc3)nc3c(Cl)cccc23)CC1	i	288	10	0	9	i	.	.
Cc1c(OCC(=O)NCCCN2CCCC2=O)ccc2c3c(c(=O)oc12)CCC3	i	5	10	0	11	i	36*	-30*
O=C(c1ccco1)N(CCC(c1ccccc1)c1ccco1)Cc1ccccc1 (configuration not stated)	6.4*	1	31	1	17	i	40*	i
CCCCCCCOC(=O)C[N+](C)(C)CCOC1CC2CCC1(C)C2(C)C (configuration not stated)	.	.	34	.	.	.	.	.
O=C(O)CCCN=CC1=C(O)CNC1=O	i	-6	-4	0	9	i	.	.
c1ccc(CNc2ncnc3c2cnn3-c2ccccc2)cc1	i	9	6	0	24	i	.	.
COc1ccc(-n2ncc3c(N4CCC(C)CC4)ncnc32)cc1	i	-6	18	-2	14	i	.	.
COc1ccccc1NC1=Nc2cccc3cccc1c23	i	8	-1	1	30	i	.	.
CCn1cc(C(=O)OCC(=O)OC2CC(C)CCC2C(C)C)c(=O)c2ccc(C)nc21 (configuration not stated)	i	-34	41	0	13	i	31*	i
COc1cc2c(cc1OC)-c1cc(OCCN3CCOCC3)nc(=O)n1CC2	6.5*	14	22	1	-3	i	55*	-44*
CCN(CC)C(=O)c1ccccc1NS(=O)(=O)c1cccs1	i	1	-4	0	18	i	.	.
COc1ccc(Cl)cc1C(=O)NCCCN1CCOCC1	i	7	9	-1	3	i	.	.
Cc1cc(C)c(S(=O)(=O)N2CCCC(C(=O)NCc3ccncc3)C2)c(C)c1 (configuration not stated)	i	-11	10	0	16	i	.	.
N#Cc1ccccc1CSc1nnc(-c2ccncc2)o1	i	8	15	-2	5	i	.	.
CC(=O)Nc1nc2ccccc2n1CCN1CCOCC1	i	-10	2	0	14	i	.	.
CC1CN(C2=Nc3cccc4cccc2c34)CC(C)O1 (configuration not stated)	i	5	8	0	7	i	58*	-56*
CCCc1nnc(NC(=O)C(CC)OC(=O)c2cc(C)nc3ccccc23)s1 (configuration not stated)	6.3*	.	8	1	-8	i	22*	i
Cc1ccc(C(=O)C[n+]2ccccc2)cc1	i	12	1	0	-9	i	.	.
O=C(Nc1cccc(Cl)c1N1CCOCC1)c1cc([N+](=O)[O-])ccc1N1CCOCC1	i	-9	5	0	2	i	13*	i
O=C(CSc1nnc(-c2ccco2)o1)N1CCCCC1	i	-15	4	0	13	i	.	.
Cc1ccnc(NC(=O)CCC2CCCCC2)c1	i	-1	0	-3	15	i	27*	i
Cc1ccc(C(=O)NC(C)c2ccc(F)cc2)cc1 (configuration not stated)	i	54	18	0	17	i	.	.
SMILES	CHT PAM	SUMO Mot1 rescue	NALP1 inh	A1 inh	NLRP3 yeast inh	CHT inh	CHT act confirm	HEK293 MP dye
COc1cc(NC(=O)CN2C(=O)C(c3ccccc3)=NC23CCCCCC3)cc(OC)c1	7.6*	5	18	0	17	i	6	i
CC(=O)Nc1ccc(NC(=O)Cc2sc(-c3cccnc3)nc2-c2ccc(C)cc2)cc1	i	-6	7	1	22	i	.	.
N/C(=N\OC(=O)c1cccs1)C1(c2ccc(Cl)cc2Cl)CC1	i	43	14	0	-1	i	.	.
COc1cc(OC)c([N+](=O)[O-])cc1/C=N/NC(=O)c1ccncc1	i	-9	4	0	15	i	37*	-38*
Cc1ccc(-c2cn(-c3ccc(OC(F)F)cc3)c3[n+]2CCCCC3)cc1	i	-1	10	0	17	i	57*	i
CC1CC(C)CN(S(=O)(=O)c2ccc(C(=O)N(c3ccccn3)C3CCCCC3)cc2)C1 (configuration not stated)	i	-17	3	-1	15	i	21*	i
Cc1ccc(-c2cc(C(=O)OCC(=O)N(C)c3c(N)n(Cc4ccccc4)c(=O)[nH]c3=O)c3ccccc3n2)o1	i	5	.	0	8	i	.	.
COc1ccccc1CCC(=O)OCC(=O)Nc1cc(C)nn1-c1ccccc1	i	-3	.	0	0	i	.	.
COc1ccc(C(=O)NCc2cc(C(C)C)no2)cc1OC1CCN(C(C)C)CC1	.	11	20	0	10	.	.	.
CC(C)(CC(=O)OCC(=O)Nc1ccccc1F)CC1=NS(=O)(=O)c2ccccc2N1	i	-20	15	0	13	i	.	.
CCN1CCN(c2nc3c(C)cccn3c(=O)c2/C=C(\C#N)C(=O)NC)CC1	9.1*	6	-7	1	-7	i	47*	-45*
COCCOC(=O)C(C#N)c1nc2ccccc2nc1N1CCN(Cc2ccccc2)CC1 (configuration not stated)	i	-1	8	0	22	i	.	.
CCOc1cc(N2CCOCC2)c(OCC)cc1NC(=O)COC(=O)CCOc1cc(C)ccc1C	i	-1	.	0	0	i	.	.
